# A selection: hits, their analogues and other compounds. The true share with any hit is near 5.3%.
# FBPA coupling cs: coupling enzyme interference in Giardia aldolase counter-screen. coupling enzyme system counterscreen, AmpLite Red fluorescence. activity change, negative = inhibition, % at 58.2 µM, hits read low. actives 0.67% (n = 290,000). AID 2472; in the data active means activity change below about -30%
#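 First, compound is pin-transferred into glyceraldehyde-3-phosphate coupling-enzyme reagent at 57.5 uM final and held 10 min at RT. Next, substrate, coupling system and AmpLite Red are added. After 20 min RT, fluorescence (525/598 nm) is read.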
# KDM4E inh: blocks human JMJD2E demethylase activity. Potency, µM (doses to about 57.1 µM), actives largely listed as inhibitors. B2RXH2. actives 1.6% (n = 230,000). JMJD2E catalytic domain, FDH-coupled NADH fluorescence (FDH is formaldehyde dehydrogenase); further: nearly all actives have a fitted effect of over 50% in size
# Target sequence (B2RXH2 1-337 limits assumed): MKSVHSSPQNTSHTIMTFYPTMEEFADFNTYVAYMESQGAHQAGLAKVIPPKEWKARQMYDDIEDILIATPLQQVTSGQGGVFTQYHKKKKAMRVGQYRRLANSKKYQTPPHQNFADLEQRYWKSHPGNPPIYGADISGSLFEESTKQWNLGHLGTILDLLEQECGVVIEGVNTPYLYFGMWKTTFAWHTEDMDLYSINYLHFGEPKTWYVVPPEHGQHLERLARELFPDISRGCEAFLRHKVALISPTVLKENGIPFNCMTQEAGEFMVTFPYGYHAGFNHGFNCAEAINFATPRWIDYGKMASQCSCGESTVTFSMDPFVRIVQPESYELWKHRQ
# Tau fluor counter: counter-screen for tau fibril formation inhibitors. tau K18 P301L Alexa594 fluorescence, heparin fibrillization. Potency, µM (titrated, usually from 57.7 µM). actives 0.93% (n = 280,000). AID 1463; further: nearly all actives have a fitted effect of over 55% in size
#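 Human K18 P301L tau (15 uM unlabeled plus 0.24 uM Alexa 594-labeled, final) in 100 mM sodium acetate pH 7 was mixed with compound and 20 uM heparin and incubated 6 hr at 37 C.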
# Tau fibril FP: blocks human tau fibril formation measured by polarization. actives 0.39% (n = 280,000). Potency, µM (top dose mostly 57.7 µM), actives largely listed as inhibitors. AID 1468. K18 P301L tau heparin fibrillization, Alexa594 FP, 6 h. P10636; further: nearly all actives have a fitted effect of over 55% in size
# Target sequence (P10636 561-689 P618L limits assumed): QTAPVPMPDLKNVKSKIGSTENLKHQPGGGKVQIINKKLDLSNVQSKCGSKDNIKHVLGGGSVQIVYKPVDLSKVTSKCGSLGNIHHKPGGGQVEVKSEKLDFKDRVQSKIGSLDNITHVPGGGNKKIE
#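 Compound effects on tau fibrillization are measured by Alexa 594 fluorescence polarization (ex 555, em 632 nm). K18 P301L tau is used at 15 uM with 0.24 uM labeled tracer, and 20 uM heparin induces aggregation over 6 hr at 37 C.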
# Tau ThT inhib: blocks human tau fibril formation measured by thioflavin T; P10636; recombinant tau K18 P301L, heparin-induced fibrillization, ThT fluorescence; Potency, µM (doses to about 57.4 µM), usual class: inhibitors; actives 2.1% (n = 270,000); AID 1460; further: nearly all actives have a fitted effect of over 55% in size
#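 Using a mix of unlabeled (15 uM) and Alexa 594-labeled (0.24 uM) tau K18 P301L, heparin-triggered fibrillization over 6 hr at 37 C was scored by ThT fluorescence.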
# Sfp inh: inhibitors of Bacillus subtilis Sfp phosphopantetheinyl transferase. Q9F4F7. Biochemical Sfp PPTase activity, qHTS. Potency, µM, usual class: inhibitors. AID 1490. actives 3.5% (n = 310,000);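 further: the enzyme is Sfp with the accession as filed and its product quenches rhodamine fluorescence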
#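 Fluorescence-quenching assay: 15 nM Sfp-PPTase preincubated 15 min at room temperature with compound, then 5 uM rhodamine-CoA and 12.5 uM BHQ-2-labelled YbbR peptide added. Fluorescence (ex 525/em 598 nm) read at start and after 30 min; difference gives rate.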
# A number is an active result; . = inactive; ? = inconclusive; / = not tested or not shown; [ ] = remark or other dose. Unless noted, the call rests on the fitted dose curve; in most records, active means well fitted curve in the direction sought with a large enough effect; inconclusive means small, poorly fitted or top-dose-only effect, or another doubt; inactive means no such curve, though single readings can be large; an effect the other way counts as inactive or inconclusive.
SMILES,FBPA coupling cs,KDM4E inh,Tau fluor counter,Tau fibril FP,Tau ThT inhib,Sfp inh
C[C@@H]1C(=O)O[C@H]2[C@H](O)[C@@]34[C@H]5CC(C(C)(C)C)[C@]36[C@H](OC(=O)[C@H]6O)O[C@]4(C(=O)O5)[C@@]12O (stereo not given in full),.,/,/,/,/,.
O=C1c2ccccc2C(=O)N1OS(=O)(=O)c1ccc(F)cc1,.,/,/,/,/,8.91µM
C=CCN1CCc2c(cc(O)c(O)c2Br)[C@@H](c2ccccc2)C1,/,14.1µM,.,.,?,.
CCN1C/C(=C/c2ccc(N3CCOCC3)cc2)C(=O)/C(=C/c2ccc(N3CCOCC3)cc2)C1,.,.,.,.,0.63µM,?
COC(=O)C1C(=O)C(C(=O)/C=C/c2ccccc2)C(=O)CC1(C)C (stereo not given),.,.,.,.,.,.
CC(C)=CC1C(CO)C1(C)C (stereo not given),.,.,.,.,.,.
COc1ccc(NC(=O)/C(Cl)=C(/Cl)S(=O)Cc2ccc(Cl)cc2)cn1 (stereo not given),.,.,.,?,?,11.2µM
CCOc1ccc2oc(=O)cc(CN3CCN(Cc4ccc(F)cc4)CC3)c2c1,/,/,.,.,.,/
CCc1ccc2[nH]c(C(=O)Nc3ccc(Br)c(C)n3)cc2c1,.,/,/,/,/,.
CCc1ccc(-n2cnc3cc(C(=O)NCc4ccc(C)cc4)ccc32)cc1,/,/,.,.,.,/
CC(=O)c1ccc(NC(=O)CSc2ccc3nc(-c4ccccc4)cn3n2)cc1,/,/,.,?,.,/
Cc1ccc(C)c(N2CCN(CCCNC(=O)c3cnn(-c4ccccc4Cl)c3C3CCN(C(=O)OC(C)(C)C)CC3)CC2)c1,/,/,.,.,?,/
COc1ccc(Nc2cc(C(=O)NCc3ccccc3)c3ccccc3n2)cc1,/,/,?,?,.,/
O=C(CCC(=O)Nc1ccc(F)cc1)N/N=C/c1cccc(Br)c1,-30.6,/,/,/,/,.
c1ccc2c(c1)OCC(c1nn3c(Cn4nnc5ccccc54)nnc3s1)O2 (stereo not given),.,.,.,.,?,2.5µM
CCN1C(=O)C(CC(=O)Nc2ccc(F)cc2)N(CCCN2CCN(c3ccc(F)cc3)CC2)C1=S (stereo not given),.,.,13µM[quencher],?,?,.
C/C(=N\NC1=NCCN1)c1ccc(N)c([N+](=O)[O-])c1,.,.,.,.,20µM,.
COc1ccc([C@]23Cc4cc(C#N)ccc4C(O2)C2=C(CC4(CCCCC4)OC2=O)O3)cc1,.,/,/,/,/,.
Cc1[nH]n(-c2ccccc2)c(=O)c1N=Nc1ccc(F)cc1,.,/,/,/,/,.
OC[C@@H](O)C(O[C@@H]1O[C@@H](CO)[C@H](O)[C@H](O)[C@H]1O)[C@H](O)[C@@H](O)CO (stereo not given in full),/,/,/,/,/,.
O=C1C(=O)N(c2ccccc2)C(c2ccccc2[N+](=O)[O-])/C1=C(\O)c1ccccc1 (stereo not given),.,.,.,.,?,13µM
CCOC(=O)C1=C(C)NC(SCC(=O)OC)=C(C#N)C1c1ccc(C(=O)OC)cc1 (stereo not given),.,?,.,.,.,56.2µM
CCOC(=O)C1=C(C)N=c2s/c(=C\c3cccn3C)c(=O)n2C1c1cccc(OC)c1OC (stereo not given),.,.,.,.,?,15.8µM
CCc1nnc(N/N=C/c2c(C)[nH]c3ccccc23)n1N,.,.,.,.,?,8.91µM
CC(=O)Nc1cccc(C(=O)/C=C/c2ccc(N(C)C)cc2)c1,.,.,16µM[quencher],.,25µM,.
SMILES,FBPA coupling cs,KDM4E inh,Tau fluor counter,Tau fibril FP,Tau ThT inhib,Sfp inh
CCN(CCCNC(=O)CSc1cc(=O)n(CC)c2ccccc12)c1ccccc1,/,/,?,.,?,/
CCN(CC)c1ccc(NC(=O)c2sc3ccccc3c2Cl)cc1,/,/,?,.,0.89µM,/
CCCCCCCCCCCCCCCC[N+](C)(C)CC,/,/,/,/,/,79µM
Cc1cccc2cc3c(N)c(C(=O)Nc4ccc(N5CCOCC5)cc4)sc3nc12,.,?,11µM[quencher],.,2.8µM,?
CN=CC1=C(O)CC(C)(C)CC1=O,.,.,.,.,.,.
CCCCCCCCCCCCCCC/C=C/[C@@H](O)[C@H](NC(=O)CCCCCCCCCCCCC)OC (tested in a mixture with another compound),/,.,.,.,.,/
COc1ccc2[nH]cc(CCNc3nc(-c4ccccc4CN(C)C)nc4ccccc34)c2c1,.,?,?,.,?,.
Cc1oc(-c2ccc3ccccc3c2)nc1CN(C)C(C)c1ccncn1 (stereo not given),.,.,.[2.34 µM],.,.,22.4µM
CN(C)c1ccc(/C=C2\N=C(c3ccc(Cl)c([N+](=O)[O-])c3)NC2=O)cc1,.,.,?,.,0.891µM,.
COc1cc2c(C)c3c4c(cc(OC)c(OC)c4c2cc1OC)CCN3C,.,?,10µM[quencher],?,?,.
COC(=O)CC1=COC2OCC3=CC[C@@H]1C32 (stereo not given in full),.,/,.[11.6 µM],.[11.6 µM],.[11.5 µM],.
COc1cc2c3c(c1)C1(C(=O)N3C(C)(C)C=C2C)C(C#N)=C(N)Oc2cc(C)oc(=O)c21 (stereo not given),.,.,.,.,.,.
CCN1C(=O)[C@H]2[C@H]3[C@H](O)[C@H](O)C/C(=N/O[C@@H](C)c4cn([C@H](CO)Cc5ccccc5)nn4)[C@@H]3CC[C@@H]2C1=O,.,/,.[11.6 µM],.[11.6 µM],.[11.5 µM],.
COc1cccc(/C=N/Nc2ccc([N+](=O)[O-])cn2)c1O,.,/,/,/,/,.
CCCCSCc1[nH]c(=O)[nH]c1C(=O)CCCCC(=O)OCC,.,.,.,.,.,.
CCOc1ccccc1O[C@@H](c1ccccc1)[C@@H]1CNCCO1,.,?,.,.,.,.
COC(=O)[C@H](COC(C)(C)C)NC(=O)O[C@@H]1C(=O)c2cc(OC)ccc2O[C@H]1c1cccc(OC)c1,.,?,.,.,.,.
CCCCN1CC(c2nc3ccccc3n2CCCCOc2ccccc2C)CC1=O (stereo not given),/,/,.,.,.,/
CCCCCCCCCCCCCCCCCC[N+](C)(C)CCC[Si](OC)(OC)OC,/,/,/,/,/,.
CCOc1cc(/C=C2\SC(=O)N(CC(=O)Nc3ccccc3F)C2=O)cc([N+](=O)[O-])c1O,.,.,?,.,7.9µM,.

# From PubChem
